Laboratory results from PubChem BioAssay AID1159580 (chemical genetic matrix, 2015).
Among all 5,500 compounds or so, about 2,000 (36%) were called active. Inconclusive results (about 18%) are left out. Cut-off read from the data, not from the text of the source: active = normalized growth mostly below about 0.91 (no sharp cut-off); inconclusive = no clear call, values can overlap the other calls; inactive = mostly above about 0.92. The list shows a part of the results.

Assay: chemical genetic growth profiling, strain panel (AID 1159580);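 note: tested at 20 µM; growth read once vehicle control cultures reached saturation at 30 °C; 1 = growth at the plate median or of vehicle wells; lower values mean less growth of the strain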
Details: growth OD

Measured: normalized growth

COC(=O)[C@H]1[C@H]2C[C@@H]3c4[nH]c5cc(OC)ccc5c4CCN3C[C@H]2C[C@@H](OC(=O)c2cc(OC)c(OC)c(OC)c2)[C@@H]1OC
inactive: S. cerevisiae deletion strains, locus YKL009W, strain mrt4, active compounds read low 1.02 | S. cerevisiae deletion strains, locus YKL068W, active compounds read low 1.01 | S. cerevisiae deletion strains, locus YKL085W, strain MDH1 (second series), active compounds read low 1.01 | S. cerevisiae deletion strains, locus YKL085W, strain MDH1, active compounds read low 1.01 | S. cerevisiae deletion strains, locus YKL160W, strain elf1, active compounds read low 0.961 | S. cerevisiae deletion strains, locus YKL190W, strain CNB1, active compounds read low 0.967 | S. cerevisiae deletion strains, locus YKR001C, strain vps1, active compounds read low 1.03 | S. cerevisiae deletion strains, locus YKR026C, strain gcn3, active compounds read low 0.99 | S. cerevisiae deletion strains, locus YKR091W, strain srl3, active compounds read low 0.982 | S. cerevisiae deletion strains, locus YLL001W, strain dnm1, active compounds read low 1.02 | S. cerevisiae deletion strains, locus YLL026W, active compounds read low 0.975 | S. cerevisiae deletion strains, locus YLL041C, strain sdh2, active compounds read low 0.983 | S. cerevisiae deletion strains, locus YLR027C, strain aat2, active compounds read low 0.986 | S. cerevisiae deletion strains, locus YLR039C, strain RIC1, active compounds read low 1.05 | S. cerevisiae deletion strains, locus YLR058C, strain SHM2, active compounds read low 0.999 | S. cerevisiae deletion strains, locus YLR102C, strain apc9, active compounds read low 1 | S. cerevisiae deletion strains, locus YLR113W, strain HOG1, active compounds read low 0.971 | S. cerevisiae deletion strains, locus YLR221C, strain rsa3, active compounds read low 1.02 | S. cerevisiae deletion strains, locus YLR258W, strain gsy2, active compounds read low 0.965 | S. cerevisiae deletion strains, locus YLR262C, strain YPT6 (second series), active compounds read low 1 | S. cerevisiae deletion strains, locus YLR262C, strain YPT6, active compounds read low 1.05 | S. cerevisiae deletion strains, locus YLR268W, strain sec22, active compounds read low 1.04 | S. cerevisiae deletion strains, locus YLR320W, strain mms22, active compounds read low 0.978 | S. cerevisiae deletion strains, locus YLR330W, strain CHS5, active compounds read low 1 | S. cerevisiae deletion strains, locus YLR342W, strain FKS1 (second series), active compounds read low 0.951 | S. cerevisiae deletion strains, locus YLR342W, strain FKS1, active compounds read low 0.959 | S. cerevisiae deletion strains, locus YLR357W, strain rsc2, active compounds read low 0.977 | S. cerevisiae deletion strains, locus YLR370C, strain arc18, active compounds read low 0.976 | S. cerevisiae deletion strains, locus YLR371W, strain rom2, active compounds read low 1.01 | S. cerevisiae deletion strains, locus YLR384C, strain iki3, active compounds read low 0.989 | S. cerevisiae deletion strains, locus YLR418C, strain cdc73, active compounds read low 0.977 | S. cerevisiae deletion strains, locus YML016C, strain PPZ1, active compounds read low 1 | S. cerevisiae deletion strains, locus YML032C, strain rad52, active compounds read low 1.02 | S. cerevisiae deletion strains, locus YML120C, strain ndi1, active compounds read low 1 | S. cerevisiae deletion strains, locus YML124C, strain tub3, active compounds read low 1.02 | S. cerevisiae deletion strains, locus YMR058W, strain fet3, active compounds read low 0.986 | S. cerevisiae deletion strains, locus YMR078C, strain ctf18, active compounds read low 1.01 | S. cerevisiae deletion strains, locus YMR125W, strain sto1, active compounds read low 0.986 | S. cerevisiae deletion strains, locus YMR129W, active compounds read low 0.981 | S. cerevisiae deletion strains, locus YMR205C, strain PFK2, active compounds read low 0.982 | S. cerevisiae deletion strains, locus YMR223W, strain ubp8, active compounds read low 0.995 | S. cerevisiae deletion strains, locus YMR231W, strain pep5, active compounds read low 1 | S. cerevisiae deletion strains, locus YMR263W, strain SAP30, active compounds read low 0.979 | S. cerevisiae deletion strains, locus YMR307W, strain GAS1, active compounds read low 0.912 | S. cerevisiae deletion strains, locus YNL067W, strain RPL9B, active compounds read low 0.994 | S. cerevisiae deletion strains, locus YNL071W, strain lat1, active compounds read low 0.971 | S. cerevisiae deletion strains, locus YNL128W, strain TEP1, active compounds read low 1 | S. cerevisiae deletion strains, locus YNL153C, strain GIM3, active compounds read low 1 | S. cerevisiae deletion strains, locus YNL183C, strain NPR1, active compounds read low 0.949 | S. cerevisiae deletion strains, locus YNL209W, strain ssb2, active compounds read low 0.984 | S. cerevisiae deletion strains, locus YNL233W, strain BNI4, active compounds read low 0.997 | S. cerevisiae deletion strains, locus YNL248C, strain rpa49, active compounds read low 0.955 | S. cerevisiae deletion strains, locus YNL250W, strain rad50, active compounds read low 1.01 | S. cerevisiae deletion strains, locus YNL271C, strain bni1, active compounds read low 1.02 | S. cerevisiae deletion strains, locus YNL298W, strain CLA4, active compounds read low 1.02 | S. cerevisiae deletion strains, locus YNL307C, strain MCK1, active compounds read low 1.01 | S. cerevisiae deletion strains, locus YNL322C, strain KRE1 (second series), active compounds read low 0.976 | S. cerevisiae deletion strains, locus YNL322C, strain KRE1, active compounds read low 0.995 | S. cerevisiae deletion strains, locus YNR049C, strain mso1, active compounds read low 0.972 | S. cerevisiae deletion strains, locus YNR052C, strain pop2, active compounds read low 1 | S. cerevisiae deletion strains, locus YOL006C, strain TOP1, active compounds read low 0.989 | S. cerevisiae deletion strains, locus YOL012C, strain htz1 0.714 | S. cerevisiae deletion strains, locus YOL147C, strain pex11, active compounds read low 1.02 | S. cerevisiae deletion strains, locus YOR001W, strain rrp6, active compounds read low 1.03 | S. cerevisiae deletion strains, locus YOR061W, strain CKA2, active compounds read low 0.999 | S. cerevisiae deletion strains, locus YOR069W, strain VPS5, active compounds read low 1 | S. cerevisiae deletion strains, locus YOR070C, strain gyp1, active compounds read low 0.983 | S. cerevisiae deletion strains, locus YOR080W, strain dia2, active compounds read low 0.982 | S. cerevisiae deletion strains, locus YOR083W, strain WHI5, active compounds read low 0.948 | S. cerevisiae deletion strains, locus YOR106W, strain vam3, active compounds read low 0.947 | S. cerevisiae deletion strains, locus YOR136W, strain idh2, active compounds read low 1.02 | S. cerevisiae deletion strains, locus YOR144C, strain elg1, active compounds read low 1.01 | S. cerevisiae deletion strains, locus YOR184W, strain ser1, active compounds read low 1.04 | S. cerevisiae deletion strains, locus YOR231W, strain MKK1, active compounds read low 0.983 | S. cerevisiae deletion strains, locus YOR265W, strain rbl2, active compounds read low 0.988 | S. cerevisiae deletion strains, locus YOR270C, strain vph1, active compounds read low 0.969 | S. cerevisiae deletion strains, locus YOR290C, strain snf2, active compounds read low 0.948 | S. cerevisiae deletion strains, locus YOR316C, strain cot1, active compounds read low 1.01 | S. cerevisiae deletion strains, locus YPL051W, strain arl3, active compounds read low 0.979 | S. cerevisiae deletion strains, locus YPL055C, strain LGE1, active compounds read low 0.972 | S. cerevisiae deletion strains, locus YPL078C, strain atp4, active compounds read low 0.972 | S. cerevisiae deletion strains, locus YPL106C, strain sse1, active compounds read low 0.895 | S. cerevisiae deletion strains, locus YPL240C, strain hsp82, active compounds read low 0.992 | S. cerevisiae deletion strains, locus YPL241C, strain CIN2, active compounds read low 0.997 | S. cerevisiae deletion strains, locus YPL256C, strain CLN2, active compounds read low 0.983 | S. cerevisiae deletion strains, locus YPR119W, strain clb2, active compounds read low 1.01 | S. cerevisiae deletion strains, locus YPR141C, strain kar3, active compounds read low 1.02 | S. cerevisiae deletion strains, locus YPR163C, strain tif3, active compounds read low 1.02 | S. cerevisiae deletion strains, locus YPR167C, strain met16, active compounds read low 1.01 | S. cerevisiae deletion strains, strain wtn01, active compounds read low 1.01 | S. cerevisiae strains, strain wild type, active compounds read low 0.986
